The list is not random: actives were taken first. Their share in the collection is about 1.3%.
NR2F2 inh: NR2F2 transcriptional activity inhibitors, primary screen, cell-based, luciferase reporter, HEK293T, luminescence; COUP transcription factor 2 (Homo sapiens), P24468; 370,000 compounds, 0.7% hits; HEK293T NGFI-A luciferase reporter; inhibition, % at 8.6 µM;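 active = inhibition above a per-plate cutoff, mean inhibition of test wells between control levels plus 3 SD, cut at about 38% in these data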;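 also: cells cotransfected with COUP-TFII expression vector driving the NGFI-A reporter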
SRC1 inh: SRC1 coactivator transcriptional activity inhibitors, primary screen, cell-based, luminescence; Nuclear receptor coactivator 1 (Homo sapiens), Q15788; HEK293 GAL4-SRC1 luciferase reporter; inhibition, % at 3.6 µM; 360,000 compounds, 0.12% hits; AID 588354, 2011;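 active = inhibition above the campaign mean plus 3 SD, with each screening campaign given its own cutoff, cut at about 60% in these data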
NCOA2 inhibitor: inhibition of GAL4-SRC2 driven luciferase reporter, primary screen, SRC2 inhibitor project, cell-based, luminescence | Nuclear receptor coactivator 2 (Homo sapiens), Q15596 | inhibition, % at 9 µM | HEK293 GAL4-SRC2 luciferase reporter | 370,000 compounds, 0.17% hits;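 active = inhibition above the mean inhibition of all tested compounds plus 3 SD, set per campaign, cut at about 52% in these data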
Gli-Sufu antag: Gli-Sufu pathway antagonists, primary screen, luciferase luminescence, Sufu-KO-LIGHT cells, uHTS. Sufu-KO-LIGHT fibroblasts, Gli luciferase reporter luminescence. inhibition, % at 5 µM. 340,000 compounds, 0.74% hits. AID 588413, 2011;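 active = inhibition above about 55%, limit read from the data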
NR5A2 inv ag: LRH-1 (NR5A2) inverse agonists, primary screen, cell-based, luminescence, HEK293T, StAR-luciferase reporter. Nuclear receptor subfamily 5 group A member 2 (Homo sapiens), O00482. inhibition, % at 3.6 µM. 360,000 compounds, 0.13% hits. LRH-1 transfected, 24 h;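 active = inhibition above the mean inhibition of all tested compounds plus 3 SD, cut at about 73% in these data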
NCOA3 inh: SRC3 coactivator transcriptional activity inhibitors, primary screen, cell-based, luminescence | Nuclear receptor coactivator 3 (Homo sapiens), Q9Y6Q9 | HEK293 GAL4-SRC3 luciferase reporter | inhibition, % at 3.6 µM | 360,000 compounds, 0.17% hits | AID 588352, 2011;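 active = inhibition above a per-campaign cutoff, the mean of all compounds plus 3 SD, cut at about 60% in these data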;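 also: higher means less SRC3-driven luciferase light from the GAL4 reporter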
Target sequence (Q9Y6Q9 whole entry, looked up, the tested form may be a part): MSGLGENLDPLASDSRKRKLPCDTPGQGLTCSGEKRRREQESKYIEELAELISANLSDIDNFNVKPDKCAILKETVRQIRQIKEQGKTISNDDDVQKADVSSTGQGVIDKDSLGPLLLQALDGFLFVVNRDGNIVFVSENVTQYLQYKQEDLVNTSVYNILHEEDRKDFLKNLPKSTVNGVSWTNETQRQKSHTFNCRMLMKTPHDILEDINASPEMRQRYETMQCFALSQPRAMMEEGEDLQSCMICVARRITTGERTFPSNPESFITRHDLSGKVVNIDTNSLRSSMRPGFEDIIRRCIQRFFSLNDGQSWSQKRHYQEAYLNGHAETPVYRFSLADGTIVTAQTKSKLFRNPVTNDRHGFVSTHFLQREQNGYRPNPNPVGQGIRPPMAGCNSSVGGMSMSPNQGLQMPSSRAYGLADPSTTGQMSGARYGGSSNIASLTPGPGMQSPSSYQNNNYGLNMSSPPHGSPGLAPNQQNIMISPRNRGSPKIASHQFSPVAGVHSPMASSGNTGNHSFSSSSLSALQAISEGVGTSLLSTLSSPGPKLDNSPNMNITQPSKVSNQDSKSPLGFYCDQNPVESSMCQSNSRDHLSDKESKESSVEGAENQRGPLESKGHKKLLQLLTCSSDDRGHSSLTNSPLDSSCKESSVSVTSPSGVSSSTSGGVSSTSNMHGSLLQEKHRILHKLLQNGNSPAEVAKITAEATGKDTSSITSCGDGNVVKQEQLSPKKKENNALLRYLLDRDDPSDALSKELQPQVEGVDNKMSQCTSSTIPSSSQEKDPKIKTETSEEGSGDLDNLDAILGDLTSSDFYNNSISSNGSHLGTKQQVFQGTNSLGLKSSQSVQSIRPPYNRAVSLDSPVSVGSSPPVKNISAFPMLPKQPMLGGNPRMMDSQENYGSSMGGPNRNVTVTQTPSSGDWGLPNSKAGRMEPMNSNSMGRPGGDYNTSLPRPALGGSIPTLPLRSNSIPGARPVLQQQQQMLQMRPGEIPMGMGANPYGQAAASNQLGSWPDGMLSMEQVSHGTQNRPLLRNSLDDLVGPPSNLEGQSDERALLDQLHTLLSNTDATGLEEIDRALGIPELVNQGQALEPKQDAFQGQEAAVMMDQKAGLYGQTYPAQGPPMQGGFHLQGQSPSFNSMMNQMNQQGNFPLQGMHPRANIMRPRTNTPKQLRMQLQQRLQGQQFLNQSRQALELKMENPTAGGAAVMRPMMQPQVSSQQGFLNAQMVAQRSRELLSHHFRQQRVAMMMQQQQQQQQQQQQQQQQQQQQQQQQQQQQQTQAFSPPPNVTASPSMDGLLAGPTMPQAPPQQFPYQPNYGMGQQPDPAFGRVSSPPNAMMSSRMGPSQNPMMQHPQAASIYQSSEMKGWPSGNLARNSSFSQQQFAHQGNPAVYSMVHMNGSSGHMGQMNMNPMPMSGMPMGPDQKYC
Of the large screens only hits and unclear results are named; the others gave an inactive call.

COCCNC(=O)COc1ncnc2scc(-c3ccc(F)cc3)c12	none
CC(C)[C@H](NS(=O)(=O)c1ccc(F)cc1F)C(=O)N1CCC[C@H]1C(=O)NCCc1ccccc1Cl	none (no result: SRC1 inh, Gli-Sufu antag, NR5A2 inv ag, NCOA3 inh)
Cc1nc(-c2cccc(NC(=O)c3ccco3)c2)cs1	none
COc1ccc(N/C(N)=N/c2nc(CSc3nnc(C)s3)cc(=O)[nH]2)cc1	none
O=C(CCCN1C(=O)/C(=C/c2ccccc2Cl)SC1=S)NNC(=O)c1ccc(Cl)cc1	NCOA2 inhibitor 58.3
Cc1ccc(C(C)C)c(OCc2ccc(C(=O)N/N=C/c3cccc(O)c3O)cc2)c1	NCOA2 inhibitor 73, Gli-Sufu antag 93, NCOA3 inh 65
CCCCOCCCNC(=O)C[C@H]1C(=O)N(Cc2ccc(OC)cc2)C2=CCCC[C@@]21C(=O)OCC	none (no result: SRC1 inh, Gli-Sufu antag, NR5A2 inv ag, NCOA3 inh)
COc1cc2[nH]c(C(=O)Nc3ccc4c(c3)OCCO4)cc2c(OC)c1OC	none
S=C(Nc1ccc(Cl)cc1)NC1CC2CCCC(C1)N2C1CC1 (centres undefined)	none
Cc1ccc(S(=O)(=O)Nc2cc(Cl)c(O)c3ncccc23)cc1	Gli-Sufu antag 69
CC(=O)C1=C(c2ccc(Br)cc2)C(=O)c2ccccc2C1=O	NR2F2 inh 71.3, SRC1 inh 90.8, NCOA2 inhibitor 70.3, NR5A2 inv ag 85.1, NCOA3 inh 91.7
Cc1cc(OCC(=O)Nc2ccncc2)ccc1Cl	none
CC(=O)Nc1nc(-c2ccc3c(c2)CCN3S(C)(=O)=O)cs1	none
CC[C@@H](C(=O)[C@@H](C)[C@@H](O)[C@H](C)CCc1ccc(C)c(O)c1C(=O)O)[C@H]1O[C@](CC)([C@H]2CC[C@](O)(CC)[C@H](C)O2)C[C@@H]1C	Gli-Sufu antag 81.9
Cc1sc2ncnc(N3CCN(CCOc4ccc(Cl)cc4)CC3)c2c1C	Gli-Sufu antag 74.0
NC(=O)c1cc([N+](=O)[O-])ccc1NCc1ccc(F)cc1	none
CN(C)C1CCN(Cc2cc(COCc3ccccc3)c3cccnc3c2O)C1 (centres undefined)	Gli-Sufu antag 57.0 (no result: NR2F2 inh, NCOA2 inhibitor)
COC(=O)C1CCCN(C(=O)C2CCN(S(=O)(=O)c3ccccc3[N+](=O)[O-])CC2)C1 (centres undefined)	none (no result: SRC1 inh, Gli-Sufu antag, NR5A2 inv ag, NCOA3 inh)
O=C1C=CC(=O)N1Cc1ccccc1	NR2F2 inh 60.9
Cc1ccc(COc2ccc(/C=N/NC(=O)c3nnn(-c4nonc4N)c3COc3ccc(F)cc3)cc2)cc1	none
COc1ccc2ccccc2c1C=NNC(=O)c1cc(-c2ccc(C)c(C)c2)n[nH]1	none (no result: SRC1 inh, Gli-Sufu antag, NR5A2 inv ag, NCOA3 inh)
c1csc(CNc2ccc3c(c2)OCCO3)c1	NR2F2 inh 63.8
O=C1CN(C(=O)c2ccccc2F)c2ccccc2N1	none
COc1ccc(NC(=O)C(=O)NCC2CCCN2S(=O)(=O)c2ccc(C)cc2)cc1 (centres undefined)	Gli-Sufu antag 69
COc1cc(/C=N/NC(=Nc2ccc(C)cc2)c2nc3ccccc3s2)ccc1O	SRC1 inh 84, NCOA3 inh 85
Cn1cc(-c2coc3c(C(=O)NCc4cccnc4)cccc23)cn1	none (no result: Gli-Sufu antag)
COc1ccccc1C(=O)Nc1nc(-c2ccc(S(=O)(=O)N3CCOCC3)cc2)cs1	NR2F2 inh 72, SRC1 inh 85, NCOA2 inhibitor 74, Gli-Sufu antag 66, NR5A2 inv ag 82, NCOA3 inh 89
CCc1ccc(/C=C2\SC(=S)N(CCCC(=O)NC3=NCCS3)C2=O)cc1	NCOA2 inhibitor 54.5 (no result: Gli-Sufu antag)
COc1cccc(/C=C2/SC(=S)N(CCCC(=O)Nc3ccc(O)cc3)C2=O)c1	NCOA2 inhibitor 52.5
CC(=O)n1cc(N(C(=O)CCl)c2ccc([N+](=O)[O-])cc2)c2ccccc21	NCOA2 inhibitor 56
CC1=NN(c2ccccc2)C(=O)/C1=C/C=C/c1ccccc1	none

Source: PubChem BioAssay (several laboratories)
